# Data reported in PubChem BioAssay (NCATS).
# Results filed as inconclusive are left out. Active and inactive are the calls of the source. Calls follow the shape of the dose curve; as a rule, active = well fitted inhibition curve with a large enough effect; inconclusive = small, poorly fitted or top-dose-only effect; inactive = flat fitted curve, though single readings scatter.
# Test system: HACAT
# Experiment: qHTS assay to identify novel small-molecules to repurpose for Merkel cell carcinoma treatment (AID 1296009); also: nearly all actives have a fitted effect of over 60% in size
# Conditions: MCC and control cell lines, CellTiter-Glo viability, 72 h; at 44.8 µM (top of the series) unless noted
# How it was run: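 Cell viability, measured as CellTiter-Glo luminescence, was normalized between DMSO and no-cell wells. The cells had been exposed to 8- or 11-point compound dilutions for 72 hr at 37 degree celsius.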
row,SMILES,outcome
1,CC(=O)OCC(=O)O[C@@H]1[C@H]2[C@@H](OC(=O)c3ccccc3)[C@@H](C)C[C@]2(O)[C@H](OC(C)=O)C2(C)[C@H]3CC(C)(C)C(=O)[C@@H]3CC1(OC(C)=O)[C@@H]2OC(C)=O (some centres undefined),inactive [at 17.4 µM]
2,CC1(O)CCC2C(C(=O)O)=COC(OC3OC(CO)C(O)C(O)C3OC(=O)/C=C/c3ccc(O)cc3)C21 (centres undefined),inactive [at 17.4 µM]
3,CC(=O)NC(CCC(=O)O)C(=O)NCCc1ccc(O)cc1 (centres undefined),inactive
4,COC(=O)C1C(c2ccc(O)cc2)C(C(=O)OC)C1c1ccc(O)cc1 (centres undefined),inactive
5,C=C(C)C(=O)O[C@H]1C[C@@](C)(OC(C)=O)[C@@]2(O)CC[C@@](C)(O)[C@H](OC(C)=O)[C@@]23OC(=O)C(COC)=C13,inactive [at 17.4 µM]
6,CC1(C)CC(=O)N(CCCCN2CCN(c3ncccn3)CC2)C(=O)C1,inactive
7,COc1ccc2c(c1)OC[C@]1(O)c3cc4c(cc3O[C@H]21)OCO4,inactive
8,CC(CCC1(O)OC2CC3C4CCC5CC(O[C@@H]6O[C@H](CO)[C@@H](O)[C@H](O)[C@H]6O[C@@H]6OC[C@@H](O)[C@H](O)[C@H]6O)C(O)CC5(C)C4CCC3(C)C2C1C)CO[C@@H]1O[C@H](CO)[C@@H](O)[C@H](O)[C@H]1O (some centres undefined),inactive [at 9.27 µM]
9,COc1cc(CCc2ccccc2)c(C(=O)O)c2c1CC(C(C)(C)O)O2 (centres undefined),inactive
10,CCCC1=CC2=C(CO1)C(=O)C(C)(OC(=O)c1c(C)cc(OC)cc1O)C(O)C2 (centres undefined),inactive [at 17.4 µM]
11,C[C@@H]1O[C@@H](O[C@@H]2[C@@H](O)[C@H](O[C@@H]3[C@@H](O)[C@@H](O)[C@H](O[C@H]4[C@H](OC(=O)[C@]56CCC(C)(C)C[C@H]5C5=CCC7[C@@]8(C)C[C@H](O)[C@H](O[C@@H]9O[C@@H](C)[C@H](O)[C@@H](O)[C@H]9O)[C@@](C)(CO)C8CC[C@@]7(C)[C@]5(C)C[C@H]6O)O[C@H](C)[C@H](O)[C@@H]4O)O[C@H]3C)OC[C@H]2O)[C@H](O)[C@H](O)[C@H]1O (some centres undefined),inactive [at 9.27 µM]
12,CCS(=O)(=O)N1CCC([C@@H](C)n2c(C)c(C(=O)NCc3c(OC)cc(C)[nH]c3=O)c3ccccc32)CC1,inactive
13,C/C=C1\[C@H](O[C@@H]2O[C@H](CO)[C@@H](O)[C@H](O)[C@H]2O)OC=C(C(=O)OC)[C@H]1CC(=O)OC,inactive [at 17.4 µM]
14,O=C(O[C@H]1[C@@H]2C[C@@H]3OC[C@@](O)([C@H]2[C@H](O[C@@H]2O[C@H](CO)[C@@H](O)[C@H](O)[C@H]2O)O3)[C@@H]1O)c1ccccc1,inactive [at 17.4 µM]
15,CC1CCC2C(C)(C)C(O)CCC2(C)C12Cc1c(O)cc3c(c1O2)C(N)=NC3 (centres undefined),inactive
16,C=CC(C)(C)O[C@@H]1O[C@H](CO[C@@H]2OC[C@](O)(CO)[C@H]2O)[C@@H](O)[C@H](O)[C@H]1O,inactive
17,CCCC(N[C@@H](C)C(=O)N1[C@H](C(=O)O)C[C@@H]2CCCC[C@@H]21)C(=O)OCC (some centres undefined),inactive
18,O=C(O)c1ccc(CCCc2ccc(OCCc3ccc(F)cc3)cc2)o1,inactive
19,Cc1[nH]cnc1C1CCN(c2nc3cccc4c3n2CCC4=O)CC1,inactive
20,C[C@@H]1O[C@@H](O[C@@H]2[C@@H](O)[C@H](O[C@@H]3[C@@H](O)[C@@H](O)[C@H](O[C@H]4[C@H](OC(=O)[C@]56CCC(C)(C)C[C@H]5C5=CCC7[C@@]8(C)C[C@H](O)[C@H](O[C@@H]9O[C@H](C(=O)O)[C@@H](O)[C@H](O)[C@H]9O)[C@@](C)(CO)C8[C@H](O)C[C@@]7(C)[C@]5(C)CC6)OC[C@H](O)[C@@H]4O)O[C@H]3C)OC[C@H]2O)[C@H](O)[C@H](O)[C@H]1O (some centres undefined),inactive [at 9.27 µM]

row,SMILES,outcome
1,CC1(C)CC2C(O)C3=C(CC(C)(O)C2C1)C(=O)OC3O (centres undefined),inactive
2,CC(C)=CC/C=C(/C)[C@H]1CC[C@]2(C)[C@@H]1[C@H](O)CC1[C@@]3(C)CC[C@H](O)C(C)(C)[C@@H]3[C@@H](O[C@@H]3O[C@H](CO)[C@@H](O)[C@H](O)[C@H]3O[C@@H]3O[C@@H](C)[C@H](O)[C@@H](O)[C@H]3O)C[C@]12C (some centres undefined),inactive [at 17.4 µM]
3,O=C(/C=C/c1ccc(O)cc1)OCC1=C[C@@H](O)[C@@H]2C=CO[C@@H](O[C@@H]3O[C@H](CO)[C@@H](O)[C@H](O)[C@H]3O)[C@H]12,inactive [at 17.4 µM]
4,O=C(O[C@H]1[C@@H]2C=CO[C@@H](O[C@@H]3O[C@H](CO)[C@@H](O)[C@H](O)[C@H]3O)[C@@H]2[C@@]2(CO)O[C@@H]12)c1ccc(O)c(O)c1,inactive [at 17.4 µM]
5,O=C(O)C[C@H]1CCC(=O)[C@@H]1C/C=C\CCOC1OC(CO)C(O)C(O)C1O (some centres undefined),inactive
6,CC(=O)OC1C(O)C(C)=C(CCC(C)CC(=O)O)C2(C)CCCC(C)(C)C12 (centres undefined),inactive
7,Cc1ncc([N+](=O)[O-])n1CC(O)CN1CCOCC1 (centres undefined),inactive
8,COc1cc2c(cc1O)C1(Cc3ccc4c(c3C1=O)OCO4)N(C)CC2 (centres undefined),inactive
9,COC(=O)[C@H](CC1C=NC=N1)NCC12CC3CC(CC(C3)C1)C2 (some centres undefined),inactive
10,CCOC(=O)c1ccc(N(C)c2csc(-c3ccccc3)n2)cc1,inactive
11,C/C1=C\C[C@H](O[C@@H]2O[C@H](CO)[C@@H](O)[C@H](O)[C@H]2O)/C(C)=C/[C@H]2OC(=O)[C@H](C)[C@@H]2CC1,inactive [at 17.4 µM]
12,COc1ccc(C(=O)O[C@H]2CC(C)=CC[C@@]3(C)[C@@H](OC(C)=O)C[C@@](O)(C(C)C)[C@H]23)cc1,inactive [at 17.4 µM]
13,CC/C=C\C[C@H]1C(=O)C=C[C@@H]1CCCCCCCC(=O)O,inactive
14,CC1CC(=O)C2=C(O1)OC1(C)CCC3C(C)(C)C=CC(=O)C3(C)C1C2 (centres undefined),inactive
15,CC1(CO)CC2C(O)C(=O)C3(CO)CC3(C)C2C1 (centres undefined),inactive
16,CCn1nnnc1NCc1ccc(C(C)C)cc1,inactive
17,CCNC(=O)CCC/C=C\C[C@@H]1[C@@H](/C=C/C(O)CCc2ccccc2)[C@@H](O)C[C@@H]1O (some centres undefined),inactive
18,CN[C@@H]1[C@@H](O)[C@@H](O[C@@H]2[C@@H](O)[C@H](O[C@H]3O[C@H](CN)[C@@H](O)[C@H](O)[C@H]3O)[C@@H](N)C[C@H]2NC(=O)[C@@H](O)CN)OC[C@]1(C)O,inactive
19,CC1(C)OC(=O)C(OCC2CC2)=C1c1ccc(S(C)(=O)=O)cc1,inactive
